According to PubChem BioAssay (NCI):
The panel holds about 83,000 compounds, 20% with a hit somewhere; the sample as a whole holds those more often.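 96-well plates, one dose, 48 hours. Percent growth reported; active if below 10.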 Calls of active or inactive are those of the source.

system: MDA-MB-468 breast; test: NCI-60 one-dose screen, 48 h (100 = growth as untreated, 0 = no growth, -100 = all killed); conditions: 10 µM unless noted

Compound	growth
COc1ccc(-c2csc(N(C(=O)N3CCN(c4cc5c(cc4F)c(=O)c(C(=O)O)cn5C4CC4)CC3)c3ccccc3)n2)cc1	7.88% (active)
O=C(CN1C(=O)CCC1=O)Nc1ncc(Cc2ccc(F)cc2)s1	109% (inactive)
COc1ccc(NC2=C(Br)C(=O)C(C)=C(C)C2=O)cc1OC	-66.6% (active)
C#CCn1cnc2cnc(Nc3cccc(NC(=O)C=C)c3)nc21	55.1% [6.25 µM] (inactive)
CC[C@H](Nc1ncnc2nc[nH]c12)c1nc2cccc(NCc3ccc(C(=O)NO)nc3)c2c(=O)n1-c1ccccc1	11.1% (inactive)
O=C(N/N=C/c1cc([N+](=O)[O-])ccc1O)c1cccc2ccccc12	-8.62% (active)
O=C(Nc1ccncc1)C(=O)c1cn(S(=O)(=O)c2cccc(Cl)c2F)c2ccccc12	33% (inactive)
O=C(CN1CCN(c2cc(=O)[nH]c3ccc(F)cc23)CC1)N(c1ccccc1)c1ccccc1	98.6% (inactive)
C[C@@H]1COCCN1c1cc(C2([S@](C)(=N)=O)CC2)nc(-c2ccnc3[nH]ccc23)n1	28.3% (inactive)
CC(=O)c1cnc2ccc(-c3cc(Cl)c(O)c(Cl)c3)nc2c1NC1CCC(CN(C)C)CC1 (stereo not given)	-62% [2.5 µM] (active)
COc1ccc(/C=C\c2cc(OC)c(OC)c(OC)c2)cc1OCC(=O)Nc1ccc2nc(C)sc2c1	7.78% (active)
CSc1nc(N)c2c(n1)NC(c1ccccc1)C1CCc3ccccc3C1=N2 (stereo not given)	76.4% (inactive)
O=[N+]([O-])c1ccc(N=Nc2ccccc2)cc1	109% (inactive)
c1ccc2cc(C[n+]3ccn(CCCCCCCCCCCCn4cc[n+](Cc5ccc6ccccc6c5)c4)c3)ccc2c1	-81.7% (active)
Oc1ccc(C2c3ccccc3Oc3ccccc32)c2cccnc12	9.14% (active)
CCCc1cc2c(=O)c(C(=O)OC)c[nH]c2cc1N(CC)CC	119% (inactive)
Cc1[nH]c(C(=O)Nc2ccc(C(=O)N3CCN(c4cc5c(cc4F)c(=O)c(C(=O)O)cn5C4CC4)CC3)cc2OC(C)C)c(Cl)c1Cl	85.9% (inactive)
Cc1cc(C)c(-c2c(C)cc(C)cc2CBr)c(CBr)c1	45.1% (inactive)
COc1ccc(-c2ncnc3c2ncn3CC#CCCl)cc1	20.8% (inactive)
Cc1ccccc1C1=N[C@@H](Cc2ccccc2)C(=O)c2c(nc3ccccn23)N1	104% (inactive)

Compound	growth
O=C(CCl)Nc1ccccc1SCc1cc(Cl)cc2c1OCOC2	51.6% (inactive)
CC1(C)CC(=O)c2c(nc3ccc(Cl)cc3c2-c2ccccc2)C1	92% (inactive)
O=C(/C=C/c1ccccc1)C(Br)C(Br)c1ccccc1 (stereo not given)	-38.1% (active)
COc1cc(/C=C/C(=O)c2cc(-c3ccccc3)ccc2O)cc(OC)c1OC	58.3% (inactive)
COc1cccc(/C=C2\COc3ccc(O)cc3C2=O)c1OC	43.9% (inactive)
CC(C)(C)OC(=O)N1CCN(c2ccc(N)cc2)C(=O)C1	111% (inactive)
Cc1ccc(-c2nnc(SCc3ccc(O)c4ncccc34)o2)cc1	14.4% (inactive)
CCCCCCOc1ccc(/C=N/Nc2cc(C)nc3ccc(Cl)cc23)cc1	-56.7% (active)
Cc1cc(C(=O)Nc2ccc3cc(CN4CCOCC4)ccc3n2)c(C)n1-c1ccccc1	26.7% (inactive)
COc1cc(/C=C/C(=O)c2c(-c3ccc(Cl)cc3)nc3sc(C)nn23)cc(OC)c1OC	65.7% (inactive)
C=CCSc1n[nH]c(-c2cccs2)n1	95.6% (inactive)
Cc1ccc(-c2csc(NC(=O)c3ccccc3CN3C(=O)c4ccccc4C3=O)n2)cc1	92.1% (inactive)
O=C1C(Cl)=C(Nc2ccc(S(=O)(=O)c3ccc(NC4=C(Cl)C(=O)c5ccccc5C4=O)cc3)cc2)C(=O)c2ccccc21	-60.1% (active)
COc1ccc(NC(=O)c2sc3nc(C)c(C(=O)/C=C/c4cccc(OC)c4)cc3c2N)cc1	27.9% (inactive)
CN1CCN(c2ccc(C(=O)/C=C/c3ccc(Cl)c(C(F)(F)F)c3)cc2)CC1	18.4% (inactive)
O=C(CCl)N1c2ccccc2Sc2ccc3ccccc3c21	-76.1% (active)
O=C(Nc1ccc(Cl)cc1)c1cc(-c2ccc(Cl)cc2)c2sc(=O)[nH]c2n1	-3.42% (active)
COCC(=O)Oc1cc(-c2ccc(C)cc2C)c(OC(=O)COC)c(-c2ccc(C)cc2C)c1	-0.64% (active)
NS(=O)(=O)Oc1ccc(-c2sc3cc(O)ccc3c2C(=O)c2ccc(OCCN3CCCCC3)cc2)cc1	95.1% (inactive)
CCOC(Cc1c(N)[nH]c(=S)[nH]c1=O)OCC	101% (inactive)
